# Measurements reported in PubChem BioAssay AID651903 (Broad Institute, 2012).
# Hit rate of the full screen: of about 22,000 compounds, about 1,100 (5%) were called active. Rule as the data show it: active = activity score above about 55%; inconclusive = no clear call, values can overlap the other calls; inactive = below that. The entries come from a sample that favours actives as a whole.
# Assay: T. cruzi growth inside host cells – cell-based, plate reader, single point, set 2, primary screen (AID 651903);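 also: parasites and compound incubated about four days before reading; 0% = median of neutral control wells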
# Details: intracellular Trypanosoma cruzi in host cells, at 5.01 µM, hits give high values
row,Structure (SMILES),activity score (inhibition)
1,C[C@H](CO)N1C[C@H](C)[C@H](CN(C)S(=O)(=O)c2cn(C)cn2)Oc2c(NC(=O)c3ccc(-c4nccs4)cc3)cccc2C1=O,-7.9% (inactive)
2,CC(C)NC(=O)Nc1cccc2c1O[C@H](CN(C)CC1CCCCC1)[C@H](C)CN([C@H](C)CO)C2=O,-12% (inactive)
3,COc1ccc(S(=O)(=O)Nc2cccc3c2O[C@@H](CN(C)S(=O)(=O)c2ccc(F)cc2)[C@H](C)CN([C@H](C)CO)C3=O)cc1,-4.59% (inactive)
4,C[C@@H]1CN([C@H](C)CO)C(=O)c2cccc(NC(=O)Nc3ccc(F)cc3)c2O[C@@H]1CN(C)Cc1ccc(C(F)(F)F)cc1,-18.6% (inactive)
5,C[C@@H]1CN([C@H](C)CO)C(=O)Cc2cc(NC(=O)Nc3ccc4c(c3)OCO4)ccc2O[C@@H]1CN(C)Cc1ccc(C(=O)Nc2ccccc2N)cc1,63.9% (active)
6,COc1ccc(S(=O)(=O)N(C)C[C@H]2Oc3ccc(NS(=O)(=O)c4ccc(F)cc4)cc3C(=O)N([C@H](C)CO)C[C@H]2C)cc1,6.09% (inactive)
7,COc1ccc(CN(C)C[C@@H]2Oc3ccc(NC(=O)Nc4ccc5c(c4)OCO5)cc3CC(=O)N([C@H](C)CO)C[C@H]2C)cc1,26.4% (inactive)
8,C[C@H](CO)N1C[C@H](C)[C@H](CN(C)S(C)(=O)=O)Oc2c(NC(=O)c3ccc(-c4nccs4)cc3)cccc2C1=O,9.35% (inactive)
9,COc1ccc(NC(=O)Nc2cccc3c2O[C@H](CN(C)S(=O)(=O)c2cn(C)cn2)[C@H](C)CN([C@@H](C)CO)C3=O)cc1,-20.8% (inactive)
10,C[C@@H]1CN([C@H](C)CO)C(=O)c2cc(NC(=O)Cn3cnnn3)ccc2O[C@@H]1CN(C)Cc1ccc(C(F)(F)F)cc1,-1.8% (inactive)
11,C[C@@H]1CN([C@@H](C)CO)C(=O)CCCn2cc(nn2)CO[C@@H]1CN(C)Cc1cccc(O)c1,-17.1% (inactive)
12,C[C@H]1CN([C@@H](C)CO)C(=O)Cc2cc(NC(=O)Nc3cccc4ccccc34)ccc2O[C@@H]1CN(C)S(C)(=O)=O,-12.5% (inactive)
13,Cc1ccc(S(=O)(=O)Nc2cccc3c2O[C@H](CN(C)CC2CCCCC2)[C@H](C)CN([C@H](C)CO)C3=O)cc1,2.35% (inactive)
14,C[C@H](CO)N1C[C@H](C)[C@@H](CN(C)S(=O)(=O)c2ccccc2)Oc2c(NC(=O)c3ccc(-c4nccs4)cc3)cccc2C1=O,20.1% (inactive)
15,Cc1ccc(S(=O)(=O)N(C)C[C@H]2Oc3ccc(NS(=O)(=O)c4ccccc4)cc3CC(=O)N([C@@H](C)CO)C[C@H]2C)cc1,57.7% (active)
16,Cc1noc(C)c1S(=O)(=O)Nc1ccc2c(c1)C(=O)N([C@H](C)CO)C[C@H](C)[C@H](CN(C)S(=O)(=O)c1cn(C)cn1)OCCCC[C@@H](C)O2,-39.1% (inactive)
17,Cc1noc(C)c1NC(=O)Nc1ccc2c(c1)CC(=O)N([C@@H](C)CO)C[C@H](C)[C@@H](CN(C)CC1CCCCC1)O2,4.18% (inactive)
18,C[C@@H]1CN([C@H](C)CO)C(=O)Cc2cc(NC(=O)Nc3cccc4ccccc34)ccc2O[C@@H]1CN(C)Cc1ccc(C(F)(F)F)cc1,67.4% (active)
19,COc1ccc(S(=O)(=O)Nc2cccc3c2O[C@H](CN(C)S(=O)(=O)c2ccc(OC)cc2)[C@@H](C)CN([C@H](C)CO)C3=O)cc1,8.53% (inactive)
20,Cc1noc(C)c1NC(=O)Nc1ccc2c(c1)CC(=O)N([C@@H](C)CO)C[C@@H](C)[C@@H](CN(C)Cc1ccc(Cl)c(Cl)c1)O2,0.719% (inactive)
21,COc1ccc(S(=O)(=O)N(C)C[C@@H]2Oc3ccc(NC(=O)C4CC4)cc3CC(=O)N([C@@H](C)CO)C[C@@H]2C)cc1,-7.17% (inactive)
